Measurements reported in PubChem BioAssay (NCATS).
Where “and” joins values, the source holds several entries; their conditions need not be identical. Equal entries are not always repeated. Values without a mark were called inactive. Records with an inconclusive call do not appear. Entries that show only a call come without a potency. Calls of active or inactive are those of the source. Unless noted, calls follow the shape of the dose curve; as a rule, active = well fitted curve in the direction sought with a large enough effect; inconclusive = small, poorly fitted or top-dose-only effect, or another doubt; inactive = no such curve, though single readings can be large; an effect the other way counts as inactive or inconclusive.

How the values were obtained:
[1] = qHTS to identify inhibitors of the type 1 interferon - major histocompatibility complex class I in skeletal muscle: primary screen against the NCATS Mechanism Interrogation Plate v5.0 (MIPE) Libary (AID 1347411); also: nearly all actives have a fitted effect of over 65% in size
Method in brief: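 Immortalized human C25cl48 myoblasts with HiBit knocked into endogenous HLA-B*08:01 were stimulated with 4.0 ng/ml IFN-beta and exposed to compounds (11-point 1:3 titration, top 46 uM final) for 24 hrs at 37 C; HiBiT lytic luminescence measured.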

[2] = molecular target: Protein phosphatase 1D (Homo sapiens) (UniProt O15297); assay: RapidFire Mass Spectrometry qHTS Assay for Modulators of WT P53-Induced Phosphatase 1 (WIP1) (AID 1347424);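 also: amount of dephosphorylated VEPPL-S-QETFS peptide product formed by WIP1; series mostly up to about 63 µM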
Method in brief: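 WIP1 (10 nM final) was preincubated 1 h at room temperature with compounds in Tris-HCl pH 7.5, 30 mM MgCl2, TCEP, EGTA, BSA; 2 uM VEPPL-pS-QETFS phosphopeptide was added for 5 min, quenched with formic acid, and dephosphorylated product quantified by RapidFire MS.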

[3] = molecular target: Protein phosphatase 1D (Homo sapiens) (UniProt O15297); assay: Rhodamine-PBP qHTS Assay for Modulators of WT P53-Induced Phosphatase 1 (WIP1) (AID 1347425)
Method in brief: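 The read-out is the change in Rhodamine-PBP fluorescence (f1 - f0, ex 525/em 598 nm) as Pi is released, read each minute for 11 min. Final reaction: 5 nM WIP1, 10 uM phosphopeptide VEPPL-pS-QETFS, 10 uM Rh-PBP, 50 mM Tris-HCl pH 7.5, 30 mM MgCl2. Compound was preincubated with enzyme for 1 hour at room temperature.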

[4] = Primary qHTS for inhibitors of La Crosse Virus (LACV) - induced cell death in SH-SY5Y cells (AID 1508616);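 also: top concentration of the series differs between compounds; higher means more rescue of cells from virus-induced death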
Method in brief: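 Luminescent ATP readout (ATPLite 1step, 5 min room temperature) measured rescue from LACV-induced death after 6 days of infection at 0.01 MOI; normalized to infected DMSO wells and uninfected DMSO wells.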

[5] = molecular target: Calcium and integrin-binding protein 1 (Homo sapiens) (UniProt Q99828); assay: Primary qHTS for Identification of Calcium Integrin Binding Protein 1 (CIB1) Competitor (AID 1508620);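 also: GST tagged CIB1 binding a fluorescein labelled alphaIIb integrin peptide tracer; top concentration of the series differs between compounds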
Method in brief: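 Fluorescence polarization competition: CIB1-GST (1 uM final) preincubated with compound 15 min at room temperature, then FITC-labeled alphaIIb peptide (100 nM final) added for another 15 min. Polarization read at Ex 480/Em 540.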

[6] = Counterscreen qHTS for small molecule stabilizers of the endoplasmic reticulum resident proteome: GLuc-NoTag assay (AID 1508627);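 also: SH-SY5Y cells given compound then 100 nM thapsigargin to empty ER calcium; series mostly up to about 76 µM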
Method in brief: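 SH-SY5Y cells stably expressing constitutively secreted GLuc (no SERCaMP tag) were pre-incubated 5 h, treated with compound for 19 h, then 100 nM thapsigargin for 4 h at 37C; medium GLuc read by coelenterazine luminescence.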

[7] = Confirmatory qHTS for small molecule stabilizers of the endoplasmic reticulum resident proteome: Secreted ER Calcium Modulated Protein (SERCaMP) assay (AID 1508628); also: potency is read from the fitted curve at half-maximal effect; nearly all actives have a fitted effect of over 40% in size
Method in brief: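 We seeded SH-SY5Y-GLuc-SERCaMP cells, added compounds (three concentrations in the primary run, eleven up to 76.6 uM in confirmation), incubated 16 h, depleted ER calcium with thapsigargin, and read luciferase 4 h later.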

[8] = Cell Viability qHTS for small molecule stabilizers of the endoplasmic reticulum resident proteome (AID 1508629); settings: cell viability counter-screen, 100 nM thapsigargin for final 4 h;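 also: human SH-SY5Y neuroblastoma cells carrying the GLuc-SERCaMP reporter; compound exposure about 46 h in total before the viability read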
[9] = Primary qHTS for small molecule stabilizers of the endoplasmic reticulum resident proteome: Secreted ER Calcium Modulated Protein (SERCaMP) assay (AID 1508630); also: potency is read from the fitted curve at half-maximal effect
Method in brief: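 GLuc-SERCaMP-expressing SH-SY5Y cells, pretreated 16 h with compound, are challenged with thapsigargin to empty ER calcium stores; after 4 h, coelenterazine is added directly to the medium and luminescence is imaged.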

[10] = A High-Content qHTS Against Drug Library for the Identification of Small Molecules that Inhibit DYT1 Early Onset Primary Dystonia-Associated Cell Pathology (AID 1645839; calls by dose curve; also: series mostly up to about 46 µM)
Method in brief: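 Readout: %pathology, the punctate EGFP-TorsinA distribution from imaging, as the primary channel and cell count as the toxicity counterscreen. HEK293 Flp-In cells expressing delE TorsinA were induced with tetracycline and treated with compound for 48 h.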

[11] = molecular target: Cytochrome P450 2D6 (Homo sapiens) (UniProt P10635); assay: Cytochrome P450 family 2 subfamily D member 6 (CYP2D6) small molecule antagonists: luciferase biochemical (cell-free) qHTS assay (AID 1645840; active = well fitted curve in the direction sought with a large enough effect in the repeat runs; an effect the other way counts as inactive or inconclusive; also: nearly all actives have a fitted effect of over 55% in size; also: potency is read from the fitted curve at half-maximal effect)
Method in brief: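 P450-Glo luminescent screen: recombinant CYP2D6 enzyme–proluciferin substrate mix preincubated with compound 10 min at room temperature, then NADPH regeneration added for 1 h at room temperature. Detection reagent added for 20 min; luciferin light read as relative luminescence units.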

[12] = molecular target: Cytochrome P450 2C9 (Homo sapiens) (UniProt P11712); assay: Cytochrome P450 family 2 subfamily C member 9 (CYP2C9) small molecule antagonists: luciferase biochemical (cell-free) qHTS assay (AID 1645842; active = well fitted curve in the direction sought with a large enough effect in the repeat runs; an effect the other way counts as inactive or inconclusive; also: nearly all actives have a fitted effect of over 55% in size; also: potency is read from the fitted curve at half-maximal effect)
Method in brief: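 Luminescence, after 20 min with luciferin detection reagent, reflected CYP2C9 turnover during a 1 h NADPH-driven reaction at 37C. Enzyme-substrate mix contained 0.4% bovine serum albumin and was preincubated with compound 10 min at room temperature.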

[13] = qHTS for inhibitors of adenylyl cyclases using a fission yeast platform: a pilot screen against the NCATS LOPAC library (AID 1347410)
Method in brief: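 Growth medium went into the plates first, then compounds were pinned (final up to 57 µM), then CHP2027 yeast were added. Plates were incubated overnight (18 h) at 30C in the dark, and GFP was measured by laser scanning cytometry.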

[14] = Validation qHTS assay for inhibitors of Activation Induced Cytidine Deaminase (AID): UDG Counterscreen signal (AID 1347427)
Method in brief: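 Counterscreen read of UDG activity (2 U/mL, 4/3x) in the FRET deamination format with AID (1 uM, 4/3x), DJC20/DJC23 substrates (250 nM, 4x), 4 h at room temperature. NaOH stop, fluorescence at 560 ex/665 em.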

[15] = molecular target: Single-stranded DNA cytosine deaminase (Homo sapiens) (UniProt Q9GZX7); assay: Validation qHTS assay for inhibitors of Activation Induced Cytidine Deaminase (AID): AID signal (AID 1347429)
Method in brief: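 AID and UDG were combined and compounds added at final up to 114 uM, then DJC20/DJC23 FRET substrate was added for 4 hr at room temperature. NaOH was then added for 30 min before fluorescence was read at 540/590 nm.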

[16] = molecular target: Calcium and integrin-binding protein 1 (Homo sapiens) (UniProt Q99828); assay: Validation qHTS for Identification of Calcium Integrin Binding protein 1 (CIB1) Competitor (AID 1508618)
Method in brief: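 CIB1-GST (1 uM final) incubated 15 min at room temperature with compounds (up to 114 uM), then FITC-labelled alphaIIb peptide (100 nM) added. FP read (Ex 480/Em 540) after 15 min, pH 7.4 buffer containing 5 mM CaCl2.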

[17] = molecular target: Papain (Carica papaya) (UniProt P00784); assay: Primary qHTS assay for inhibitors of the protease papain (AID 1645873);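 also: papain turnover of Z-FR-AMC read as the AMC fluorescence gain over 10 min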; also: potency is read from the fitted curve at half-maximal effect
Sequence of Papain (Carica papaya) (P00784 whole entry, looked up): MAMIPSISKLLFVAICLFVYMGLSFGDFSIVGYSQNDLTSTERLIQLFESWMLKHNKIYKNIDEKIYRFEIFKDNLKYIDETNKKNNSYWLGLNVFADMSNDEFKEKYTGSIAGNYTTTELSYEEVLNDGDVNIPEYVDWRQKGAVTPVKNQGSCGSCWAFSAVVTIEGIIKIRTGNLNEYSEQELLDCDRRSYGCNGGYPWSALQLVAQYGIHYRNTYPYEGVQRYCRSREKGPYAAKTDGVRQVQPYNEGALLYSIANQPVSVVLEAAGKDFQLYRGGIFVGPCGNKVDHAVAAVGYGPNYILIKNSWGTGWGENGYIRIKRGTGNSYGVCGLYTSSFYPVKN

Sequence of Cytochrome P450 2C9 (Homo sapiens) (P11712 whole entry, looked up): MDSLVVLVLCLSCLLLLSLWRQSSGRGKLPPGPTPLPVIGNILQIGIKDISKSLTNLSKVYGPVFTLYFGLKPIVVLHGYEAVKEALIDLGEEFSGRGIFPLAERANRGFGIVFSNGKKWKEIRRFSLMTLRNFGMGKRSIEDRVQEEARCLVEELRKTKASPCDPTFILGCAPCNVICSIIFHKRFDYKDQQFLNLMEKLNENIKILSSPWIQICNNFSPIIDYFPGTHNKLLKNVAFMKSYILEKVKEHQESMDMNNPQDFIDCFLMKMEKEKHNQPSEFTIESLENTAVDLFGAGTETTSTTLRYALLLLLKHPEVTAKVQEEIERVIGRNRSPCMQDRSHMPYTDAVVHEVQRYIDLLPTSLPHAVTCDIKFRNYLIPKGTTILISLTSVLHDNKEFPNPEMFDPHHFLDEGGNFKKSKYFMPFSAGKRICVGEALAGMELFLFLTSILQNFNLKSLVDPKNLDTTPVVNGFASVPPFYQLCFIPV
Sequence of Single-stranded DNA cytosine deaminase (Homo sapiens) (Q9GZX7 whole entry, looked up): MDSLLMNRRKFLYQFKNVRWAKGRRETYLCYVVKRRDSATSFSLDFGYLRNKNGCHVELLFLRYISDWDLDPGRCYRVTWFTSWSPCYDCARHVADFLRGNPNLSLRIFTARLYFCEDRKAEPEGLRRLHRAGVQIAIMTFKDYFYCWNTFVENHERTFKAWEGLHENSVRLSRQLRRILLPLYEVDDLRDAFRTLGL
Sequence of Calcium and integrin-binding protein 1 (Homo sapiens) (Q99828 whole entry, looked up): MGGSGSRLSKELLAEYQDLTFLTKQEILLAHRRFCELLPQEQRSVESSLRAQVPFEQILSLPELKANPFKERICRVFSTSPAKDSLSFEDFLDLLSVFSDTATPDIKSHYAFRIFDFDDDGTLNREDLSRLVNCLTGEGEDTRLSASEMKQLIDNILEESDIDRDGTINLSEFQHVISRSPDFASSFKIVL
Sequence of Cytochrome P450 2D6 (Homo sapiens) (P10635 whole entry, looked up): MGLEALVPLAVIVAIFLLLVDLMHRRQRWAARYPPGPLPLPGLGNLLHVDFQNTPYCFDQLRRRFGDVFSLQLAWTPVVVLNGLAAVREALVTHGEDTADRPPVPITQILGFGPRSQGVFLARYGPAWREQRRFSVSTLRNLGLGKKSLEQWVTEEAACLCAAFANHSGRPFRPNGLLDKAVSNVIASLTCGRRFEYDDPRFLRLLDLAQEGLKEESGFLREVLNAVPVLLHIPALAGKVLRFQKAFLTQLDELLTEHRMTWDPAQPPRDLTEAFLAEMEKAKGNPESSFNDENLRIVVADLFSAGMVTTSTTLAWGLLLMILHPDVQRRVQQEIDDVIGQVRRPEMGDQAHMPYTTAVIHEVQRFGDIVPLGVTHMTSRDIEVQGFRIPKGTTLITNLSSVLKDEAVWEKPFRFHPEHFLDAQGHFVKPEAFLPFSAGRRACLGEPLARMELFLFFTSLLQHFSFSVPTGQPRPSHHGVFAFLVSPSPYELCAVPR
Sequence of Protein phosphatase 1D (Homo sapiens) (O15297 whole entry, looked up): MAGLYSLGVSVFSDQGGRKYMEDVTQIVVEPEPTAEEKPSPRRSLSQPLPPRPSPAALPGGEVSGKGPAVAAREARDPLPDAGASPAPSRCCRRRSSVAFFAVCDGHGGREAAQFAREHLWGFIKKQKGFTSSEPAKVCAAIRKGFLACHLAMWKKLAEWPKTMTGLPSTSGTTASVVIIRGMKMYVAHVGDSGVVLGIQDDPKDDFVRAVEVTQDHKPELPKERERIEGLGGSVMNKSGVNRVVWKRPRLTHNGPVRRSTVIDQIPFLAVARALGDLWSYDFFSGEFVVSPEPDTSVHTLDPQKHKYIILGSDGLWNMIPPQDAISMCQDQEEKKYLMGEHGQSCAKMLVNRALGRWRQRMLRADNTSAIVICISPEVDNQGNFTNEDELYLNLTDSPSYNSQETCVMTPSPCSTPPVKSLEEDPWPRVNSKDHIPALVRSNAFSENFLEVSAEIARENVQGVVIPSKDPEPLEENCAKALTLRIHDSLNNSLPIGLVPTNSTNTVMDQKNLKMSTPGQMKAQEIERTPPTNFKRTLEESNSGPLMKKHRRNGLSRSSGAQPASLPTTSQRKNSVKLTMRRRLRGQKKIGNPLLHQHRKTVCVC

Row | Structure (SMILES) | Potency [1] | outcome [2] | outcome [3] | Potency [4] | outcome [5] | outcome [6] | Potency [7] | max response [8] | Potency [9] | Potency [10] | Potency [11] | Potency [12] | outcome [13] | outcome [14] | outcome [15] | outcome [16] | Potency [17]
1 | COc1c(N2CCNC(C)C2)c(F)cc2c(=O)c(C(=O)O)cn(C3CC3)c12 (stereo not given) | inactive | inactive | inactive | inactive | inactive | inactive | 14.1 µM (active) | -1.18% and 19.6% | 20 µM (active) | inactive | inactive | inactive | – | – | – | – | –
2 | OCc1ccc(-c2nn(Cc3ccccc3)c3ccccc23)o1 | inactive | – | – | inactive | inactive | – | – | – | inactive | – | – | – | inactive | inactive | inactive | inactive | 25.1 µM (active)
3 | CCCc1nc(C)c2c(=O)[nH]c(-c3cc(S(=O)(=O)N4CCN(CC)CC4)ccc3OCC)nn12 | inactive | inactive | inactive | inactive | inactive | – | – | – | inactive | inactive | inactive | – | – | – | – | – | –
4 | O=C(O)CSCC(=O)NC1CCSC1=O (stereo not given) | inactive | inactive | inactive | inactive | inactive | – | – | – | inactive | inactive | inactive | inactive | – | – | – | – | –
5 | NC(=O)c1ccc2[nH]ccc2c1 | inactive | – | – | inactive | inactive | – | – | – | inactive | – | – | – | inactive | inactive | inactive | inactive | inactive
6 | CC(C)OC(=O)C(C(=O)OC(C)C)=C1SC=CS1 | inactive | inactive | inactive | inactive | inactive | – | – | – | inactive | inactive | – | – | – | – | – | – | –
7 | CC1=C(C(=O)O)N2C(=O)[C@@H](NC(=O)C(N)c3ccccc3)[C@H]2SC1 (stereo not given in full) | – | – | – | inactive | inactive | – | – | – | inactive | – | – | – | inactive | inactive | inactive | inactive | inactive
8 | O=C(NCC1CN(c2ccc(N3CCOCC3=O)cc2)C(=O)O1)c1ccc(Cl)s1 (stereo not given) | inactive | inactive | inactive | inactive | inactive | – | – | – | inactive | inactive | inactive | 8.71 µM (active) and 3.79 µM (active) | – | – | – | – | –
9 | CCN1CCCC1CNC(=O)c1cc(S(N)(=O)=O)ccc1OC (stereo not given) | – | – | – | inactive | inactive | – | – | – | inactive | – | – | – | inactive | inactive | inactive | inactive | inactive
10 | CCC(C)(C)c1ccc(CC(C)CN2C[C@@H](C)O[C@@H](C)C2)cc1 (stereo not given in full) | inactive | inactive | inactive | inactive | inactive | – | – | – | inactive | inactive | 4.9 µM (active) | – | – | – | – | – | –
11 | CCC(=O)O[C@]1(C(=O)SCF)[C@H](C)C[C@H]2[C@@H]3C[C@H](F)C4=CC(=O)C=C[C@]4(C)[C@@]3(F)[C@@H](O)C[C@@]21C | inactive | inactive | inactive | inactive | inactive | – | – | – | inactive | inactive | inactive | – | – | – | – | – | –
